Where “and” joins values, the source holds several entries; their conditions need not be identical. Equal values may be shown once. About 2,000 (36%) of roughly 5,500 compounds were called active. Another 18% or so got no clear call; they are omitted. Cut-off read from the data, not from the text of the source: active = normalized growth mostly below about 0.91 (no sharp cut-off); inconclusive = no clear call, values can overlap the other calls; inactive = mostly above about 0.92. The list shows a part of the results.
Assay: chemical genetic growth profiling, strain panel (AID 1159580);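 note: tested at 20 µM; growth read once vehicle control cultures reached saturation at 30 °C; 1 = growth at the plate median or of vehicle wells; lower values mean less growth of the strain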
Conditions: S. cerevisiae deletion strains, growth OD

Measured: normalized growth

NC(=O)c1ccc[n+]([C@@H]2O[C@H](COP(=O)([O-])OP(=O)(O)OC[C@H]3O[C@@H](n4cnc5c(N)ncnc54)[C@H](O)[C@@H]3O)[C@@H](O)[C@H]2O)c1
inactive: locus YAL013W, strain DEP1, active compounds read low 0.974 | locus YAL021C, strain ccr4, active compounds read low 1.05 | locus YAL026C, strain drs2, active compounds read low 1.04 | locus YAL030W, strain snc1, active compounds read low 1.02 | locus YBL061C, strain skt5, active compounds read low 1.03 | locus YBR009C, strain hhf1, active compounds read low 1.05 | locus YBR021W, strain FUR4, active compounds read low 0.996 | locus YBR023C, strain chs3, active compounds read low 1.03 | locus YBR171W, strain sec66, active compounds read low 1.06 | locus YBR229C, strain ROT2, active compounds read low 0.949 | locus YBR231C, strain swc5, active compounds read low 1.03 | locus YBR279W, strain paf1, active compounds read low 1.02 | locus YCL011C, strain gbp2, active compounds read low 1.04 | locus YCL016C, strain dcc1, active compounds read low 1.04 | locus YCL029C, strain bik1, active compounds read low 0.99 | locus YCL061C, strain MRC1, active compounds read low 1.03 | locus YCL069W, strain vba3, active compounds read low 1.03 | locus YCR088W, strain abp1, active compounds read low 1.03 | locus YDL005C, strain med2, active compounds read low 1.02 | locus YDL035C, strain GPR1, active compounds read low 0.986 | locus YDL040C, strain nat1, active compounds read low 1.03 | locus YDL074C, strain BRE1, active compounds read low 1.03 | locus YDL101C, strain DUN1, active compounds read low 0.987 | locus YDL134C, strain PPH21, active compounds read low 0.978 | locus YDL185W, strain tfp1, active compounds read low 0.994 | locus YDL192W, strain arf1, active compounds read low 0.99 | locus YDR001C, strain nth1, active compounds read low 1.02 | locus YDR069C, strain doa4, active compounds read low 1.02 | locus YDR101C, strain arx1, active compounds read low 1.01 | locus YDR137W, strain rgp1, active compounds read low 1.07 | locus YDR150W, strain NUM1, active compounds read low 0.965 | locus YDR159W, strain sac3, active compounds read low 0.949 | locus YDR162C, strain NBP2, active compounds read low 0.973 | locus YDR195W, strain ref2 1.08 | locus YDR297W, strain sur2, active compounds read low 1.04 | locus YDR318W, strain mcm21, active compounds read low 1.02 | locus YDR334W, strain swr1, active compounds read low 1.02 | locus YDR335W, strain msn5, active compounds read low 1.05 | locus YDR388W, active compounds read low 0.99 | locus YDR392W, strain spt3, active compounds read low 1.08 | locus YDR502C, strain sam2, active compounds read low 0.992 | locus YEL003W, strain gim4, active compounds read low 1.02 | locus YEL037C, strain rad23, active compounds read low 1.03 | locus YEL061C, strain CIN8 (second series), active compounds read low 1.02 | locus YEL061C, strain CIN8, active compounds read low 0.981 | locus YER015W, strain faa2, active compounds read low 1.04 | locus YER016W, strain bim1, active compounds read low 1.04 | locus YER110C, active compounds read low 0.973 | locus YER111C, strain swi4, active compounds read low 1.03 | locus YER155C, strain BEM2 (second series), active compounds read low 1.06 | locus YER155C, strain BEM2, active compounds read low 0.99 | locus YER167W, strain BCK2, active compounds read low 0.987 | locus YFR010W, strain ubp6, active compounds read low 1.05 | locus YGL078C, strain dbp3, active compounds read low 0.998 | locus YGL086W, strain mad1, active compounds read low 0.992 | locus YGL167C, strain pmr1, active compounds read low 1.04 | locus YGL173C, strain kem1, active compounds read low 1.04 | locus YGL227W, strain vid30, active compounds read low 1.03 | locus YGL240W, strain doc1, active compounds read low 1.02 | locus YGL248W, strain PDE1, active compounds read low 0.977 | locus YGL253W, strain hxk2, active compounds read low 1.04 | locus YGR078C, strain PAC10, active compounds read low 1.02 | locus YGR135W, strain pre9, active compounds read low 1 | locus YGR229C, strain SMI1, active compounds read low 1.02 | locus YGR252W, strain gcn5, active compounds read low 0.913 | locus YHR013C, strain ard1, active compounds read low 1.08 | locus YHR027C, strain rpn1, active compounds read low 1.03 | locus YHR030C, strain SLT2, active compounds read low 0.981 and 0.987 | locus YHR079C, strain IRE1 (second series), active compounds read low 1 | locus YHR079C, strain IRE1, active compounds read low 0.962 | locus YHR094C, strain hxt1, active compounds read low 0.993 | locus YHR129C, strain ARP1, active compounds read low 0.996 | locus YHR142W, strain chs7, active compounds read low 1.09 | locus YHR200W, strain rpn10, active compounds read low 0.994 | locus YIL066C, strain RNR3, active compounds read low 0.982 | locus YIL073C, strain SPO22, active compounds read low 0.985 | locus YIL125W, strain kgd1, active compounds read low 0.986 | locus YIR030C, strain dcg1, active compounds read low 0.988 | locus YJL092W, strain hpr5, active compounds read low 1.02 | locus YJL095W, strain BCK1 (second series), active compounds read low 1.02 | locus YJL095W, strain BCK1, active compounds read low 1.03 and 0.983 | locus YJL115W, strain asf1, active compounds read low 1.03 | locus YJL129C, strain trk1, active compounds read low 1.06 | locus YJL134W, strain LCB3, active compounds read low 0.977 | locus YJL154C, strain vps35, active compounds read low 1.02 | locus YJL164C, strain tpk1, active compounds read low 1.05 | locus YJL166W, strain qcr8, active compounds read low 1.03 | locus YJL168C, strain set2, active compounds read low 0.995 | locus YJL187C, strain SWE1 (second series), active compounds read low 0.987 | locus YJR043C, strain POL32, active compounds read low 1.02 | locus YJR066W, strain TOR1, active compounds read low 0.943

Source: PubChem BioAssay AID1159580 (chemical genetic matrix, 2015)
